Assay results taken from the supplement of paper PMC9942566.
Where a name gives a salt, the structure may show the parent alone. ± gives the standard deviation of the averaged measurements.

test system: Serratia marcescens K904 PosmB-luxCDABE reporter (pMQ747); assay: PosmB-lux reporter fold induction (RLU/OD600 relative to no-compound control), highest over Biolog concentrations; higher = stronger reporter activation; settings: Biolog plate: PM11; well positions: C1-4; ΔrcsB mutant CMS5177; 4 h
Procedure: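 Serratia marcescens K904 (wild type) or its isogenic ΔrcsB mutant, carrying the Rcs-dependent PosmB-luxCDABE reporter plasmid pMQ747, was grown in LB at OD600 0.1 in Biolog Phenotype MicroArray plates PM11-20 for 4 h at 30-32°C. Each compound is present at 3-4 proprietary concentrations (not stated); per the Fig. S1 legend the value given is the highest fold over those wells. Three independent trials.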

| Structure (SMILES) | PosmB-lux reporter fold induction |
| --- | --- |
| Cc1c(N)nc([C@H](CC(N)=O)NC[C@H](N)C(N)=O)nc1C(=O)N[C@H](C(=O)N[C@H](C)[C@@H](O)[C@H](C)C(=O)N[C@H](C(=O)NCCc1nc(-c2nc(C(=O)NCCC[S+](C)C)cs2)cs1)[C@@H](C)O)[C@@H](OC1OC(CO)C(O)C(O)C1OC1OC(CO)C(O)C(OC(N)=O)C1O)c1cnc[nH]1 (stereo not given in full) [Bleomycin] | 0.988 ± 0.1 |

same assay, conditions: Biolog plate: PM11; well positions: G9-12; ΔrcsB mutant CMS5177; 4 h

| Structure (SMILES) | PosmB-lux reporter fold induction |
| --- | --- |
| O=[Te]([O-])[O-].[K+].[K+] [Potassium tellurite] | 1.14 ± 0.19 |

same assay, conditions: Biolog plate: PM13; well positions: A9-12; ΔrcsB mutant CMS5177; 4 h

| Structure (SMILES) | PosmB-lux reporter fold induction |
| --- | --- |
| [Cl][Ni][Cl] [Nickel chloride] | 1.06 ± 0.2 |

same assay, conditions: Biolog plate: PM13; well positions: C9-12; ΔrcsB mutant CMS5177; 4 h

| Structure (SMILES) | PosmB-lux reporter fold induction |
| --- | --- |
| [K+].[K+].[O]=[Cr](=[O])([O-])[O-] [Potassium chromate] | 1.87 ± 0.86 |

same assay, conditions: Biolog plate: PM13; well positions: E5-8; ΔrcsB mutant CMS5177; 4 h

| Structure (SMILES) | PosmB-lux reporter fold induction |
| --- | --- |
| CN[C@@H]1[C@@H](O)[C@@H](O[C@@H]2[C@@H](O)[C@H](O[C@H]3O[C@H]([C@@H](C)O)[C@@H](O)[C@H](O)[C@H]3N)[C@@H](N)C[C@H]2N)OC[C@]1(C)O [Geneticin (G418)] | 1.34 ± 0.41 |

same assay, conditions: Biolog plate: PM14; well positions: B5-8; ΔrcsB mutant CMS5177; 4 h

| Structure (SMILES) | PosmB-lux reporter fold induction |
| --- | --- |
| CCCCc1ccc(C(=O)O)nc1 [Fusaric acid] | 1 ± 0.025 |

same assay, conditions: Biolog plate: PM14; well positions: B9-12; ΔrcsB mutant CMS5177; 4 h

| Structure (SMILES) | PosmB-lux reporter fold induction |
| --- | --- |
| O=[As]([O-])([O-])[O-].[Na+].[Na+].[Na+] [Sodium arsenate] | 0.724 ± 0.054 |

same assay, conditions: Biolog plate: PM14; well positions: C9-12; ΔrcsB mutant CMS5177; 4 h

| Structure (SMILES) | PosmB-lux reporter fold induction |
| --- | --- |
| N#CO [Sodium cyanate] | 1.38 ± 0.44 |

same assay, conditions: Biolog plate: PM14; well positions: D1-4; ΔrcsB mutant CMS5177; 4 h

| Structure (SMILES) | PosmB-lux reporter fold induction |
| --- | --- |
| [Cl][Cd][Cl] [Cadmium chloride] | 0.871 ± 0.061 |

same assay, conditions: Biolog plate: PM14; well positions: D5-8; ΔrcsB mutant CMS5177; 4 h

| Structure (SMILES) | PosmB-lux reporter fold induction |
| --- | --- |
| O=C(O)CI [Iodoacetate] | 0.974 ± 0.21 |

same assay, conditions: Biolog plate: PM14; well positions: D9-12; ΔrcsB mutant CMS5177; 4 h

| Structure (SMILES) | PosmB-lux reporter fold induction |
| --- | --- |
| [Na+].[Na+].[O]=[Cr](=[O])([O-])[O][Cr](=[O])(=[O])[O-] [Sodium dichromate] | 1.03 ± 0.33 |

same assay, conditions: Biolog plate: PM14; well positions: G9-12; ΔrcsB mutant CMS5177; 4 h

| Structure (SMILES) | PosmB-lux reporter fold induction |
| --- | --- |
| O=[N+]([O-])[O-].[Na+] [Sodium nitrate] | 2.32 ± 0.21 |

same assay, conditions: Biolog plate: PM15; well positions: E9-12; ΔrcsB mutant CMS5177; 4 h

| Structure (SMILES) | PosmB-lux reporter fold induction |
| --- | --- |
| C[n+]1ccc(-c2cc[n+](C)cc2)cc1 [Methyl viologen] | 1.89 ± 0.16 |

same assay, conditions: Biolog plate: PM15; well positions: G5-8; ΔrcsB mutant CMS5177; 4 h

| Structure (SMILES) | PosmB-lux reporter fold induction |
| --- | --- |
| [N-]=[N+]=[N-] [Sodium azide] | 1.5 ± 0.15 |

same assay, conditions: Biolog plate: PM16; well positions: C1-4; ΔrcsB mutant CMS5177; 4 h

| Structure (SMILES) | PosmB-lux reporter fold induction |
| --- | --- |
| CN(C)S(=O)(=O)N(SC(F)(Cl)Cl)c1ccccc1 [dichlofluanid] | 2.54 ± 1.7 |

same assay, conditions: Biolog plate: PM16; well positions: C9-12; ΔrcsB mutant CMS5177; 4 h

| Structure (SMILES) | PosmB-lux reporter fold induction |
| --- | --- |
| CCCCCCCCCCCCCCCC[n+]1ccccc1 [cetylpyridinium] | 1.77 ± 0.53 |

same assay, conditions: Biolog plate: PM16; well positions: D1-4; ΔrcsB mutant CMS5177; 4 h

| Structure (SMILES) | PosmB-lux reporter fold induction |
| --- | --- |
| O=[N+]([O-])c1ccc(Cl)c([N+](=O)[O-])c1 [1-chloro-2,4-dinitrobenzene] | 1.75 ± 0.99 |

same assay, conditions: Biolog plate: PM16; well positions: F1-4; ΔrcsB mutant CMS5177; 4 h

| Structure (SMILES) | PosmB-lux reporter fold induction |
| --- | --- |
| O=[Te]([O-])[O-].[K+].[K+] [potassium tellurite] | 1.28 ± 0.43 |

same assay, conditions: Biolog plate: PM16; well positions: F5-8; ΔrcsB mutant CMS5177; 4 h

| Structure (SMILES) | PosmB-lux reporter fold induction |
| --- | --- |
| O=[Se]([O-])[O-].[Na+].[Na+] [sodium selenite] | 1.25 ± 0.21 |

same assay, conditions: Biolog plate: PM17; well positions: A5-8; ΔrcsB mutant CMS5177; 4 h

| Structure (SMILES) | PosmB-lux reporter fold induction |
| --- | --- |
| NC(CCl)C(=O)O [b-chloro-L-alanine hydrochloride] | 1.04 ± 0.15 |

same assay, conditions: Biolog plate: PM17; well positions: B5-8; ΔrcsB mutant CMS5177; 4 h

| Structure (SMILES) | PosmB-lux reporter fold induction |
| --- | --- |
| CNC1CC(N)C(O)C(OC2OC(CO)C(O)C3OC4(OC(C(N)CO)C(O)C(O)C4O)OC23)C1O (stereo not given) [hygromycin B] | 1.37 ± 0.19 |

same assay, conditions: Biolog plate: PM17; well positions: C1-4; ΔrcsB mutant CMS5177; 4 h

| Structure (SMILES) | PosmB-lux reporter fold induction |
| --- | --- |
| Nc1ccncc1 [4-aminopyridine] | 1.95 ± 1.4 |

same assay, conditions: Biolog plate: PM17; well positions: D1-4; ΔrcsB mutant CMS5177; 4 h

| Structure (SMILES) | PosmB-lux reporter fold induction |
| --- | --- |
| CC1=C(C(=O)Nc2ccccc2)S(=O)(=O)CCO1 [oxycarboxin] | 1.01 ± 0.57 |

same assay, conditions: Biolog plate: PM17; well positions: D5-8; ΔrcsB mutant CMS5177; 4 h

| Structure (SMILES) | PosmB-lux reporter fold induction |
| --- | --- |
| Nc1ncn[nH]1 [3-amino-1,2,4-triazole] | 5.84 ± 4.5 |

same assay, conditions: Biolog plate: PM17; well positions: G1-4; ΔrcsB mutant CMS5177; 4 h

| Structure (SMILES) | PosmB-lux reporter fold induction |
| --- | --- |
| O=C(O)CCCc1ccc(N(CCCl)CCCl)cc1 [chlorambucil] | 1.28 ± 0.21 |

same assay, conditions: Biolog plate: PM18; well positions: C9-12; ΔrcsB mutant CMS5177; 4 h

| Structure (SMILES) | PosmB-lux reporter fold induction |
| --- | --- |
| Oc1c(Cl)c(Cl)c(Cl)c(Cl)c1Cl [pentachloro-phenol] | 0.784 ± 0.046 |

same assay, conditions: Biolog plate: PM18; well positions: E5-8; ΔrcsB mutant CMS5177; 4 h

| Structure (SMILES) | PosmB-lux reporter fold induction |
| --- | --- |
| [O-][I+3]([O-])([O-])O [sodium m-periodate] | 1.04 ± 0.24 |

same assay, conditions: Biolog plate: PM18; well positions: E9-12; ΔrcsB mutant CMS5177; 4 h

| Structure (SMILES) | PosmB-lux reporter fold induction |
| --- | --- |
| [Cl][Sb]([Cl])[Cl] [antimony (III) chloride] | 0.481 ± 0.06 |

same assay, conditions: Biolog plate: PM18; well positions: F1-4; ΔrcsB mutant CMS5177; 4 h

| Structure (SMILES) | PosmB-lux reporter fold induction |
| --- | --- |
| NNC(N)=O [semicarbazide] | 3.86 ± 1.5 |

same assay, conditions: Biolog plate: PM18; well positions: G1-4; ΔrcsB mutant CMS5177; 4 h

| Structure (SMILES) | PosmB-lux reporter fold induction |
| --- | --- |
| Oc1cc(Cl)ccc1Oc1ccc(Cl)cc1Cl [triclosan] | 1.05 ± 0.51 |

same assay, conditions: Biolog plate: PM18; well positions: G5-8; ΔrcsB mutant CMS5177; 4 h

| Structure (SMILES) | PosmB-lux reporter fold induction |
| --- | --- |
| Nc1n[nH]c(N)n1 [3,5-diamino-1,2,4-triazole (Guanazole)] | 12 ± 5.6 |

same assay, conditions: Biolog plate: PM18; well positions: H5-8; ΔrcsB mutant CMS5177; 4 h

| Structure (SMILES) | PosmB-lux reporter fold induction |
| --- | --- |
| Oc1ccccc1-c1ccccc1 [2-phenylphenol] | 1.22 ± 0.42 |

same assay, conditions: Biolog plate: PM18; well positions: H9-12; ΔrcsB mutant CMS5177; 4 h

| Structure (SMILES) | PosmB-lux reporter fold induction |
| --- | --- |
| CC1=CC(=O)c2c(O)cccc2C1=O [plumbagin] | 1.11 ± 0.53 |

same assay, conditions: Biolog plate: PM20; well positions: C5-8; ΔrcsB mutant CMS5177; 4 h

| Structure (SMILES) | PosmB-lux reporter fold induction |
| --- | --- |
| CN1[C@@H]2CC[C@H]1C[C@@H](OC(=O)C(CO)c1ccccc1)C2 (stereo not given in full) [atropine] | 1.49 ± 0.44 |

same assay, conditions: Biolog plate: PM20; well positions: E5-8; ΔrcsB mutant CMS5177; 4 h

| Structure (SMILES) | PosmB-lux reporter fold induction |
| --- | --- |
| CCCCCCCCCCCCNC(=N)N [dodine] | 1.31 ± 0.24 |

same assay, conditions: Biolog plate: PM20; well positions: F1-4; ΔrcsB mutant CMS5177; 4 h

| Structure (SMILES) | PosmB-lux reporter fold induction |
| --- | --- |
| O=c1cc(O)c2ccccc2o1 [4-hydroxyl-coumarin] | 1.62 ± 0.32 |

same assay, conditions: Biolog plate: PM20; well positions: G1-4; ΔrcsB mutant CMS5177; 4 h

| Structure (SMILES) | PosmB-lux reporter fold induction |
| --- | --- |
| O=C1C2CC=CCC2C(=O)N1SC(Cl)(Cl)Cl (stereo not given) [captan] | 1.72 ± 0.34 |

same assay, conditions: Biolog plate: PM20; well positions: G9-12; ΔrcsB mutant CMS5177; 4 h

| Structure (SMILES) | PosmB-lux reporter fold induction |
| --- | --- |
| Oc1cccc2cccnc12 [8-hydroxy-quinoline] | 1.84 ± 0.48 |

same assay, conditions: Biolog plate: PM20; well positions: H1-4; ΔrcsB mutant CMS5177; 4 h

| Structure (SMILES) | PosmB-lux reporter fold induction |
| --- | --- |
| O=C1C=C2C(=CCOC2O)O1 (stereo not given) [patulin] | 2.24 ± 1.1 |

same assay, conditions: Biolog plate: PM20; well positions: H5-8; ΔrcsB mutant CMS5177; 4 h

| Structure (SMILES) | PosmB-lux reporter fold induction |
| --- | --- |
| Cc1ccc(N(SC(F)(Cl)Cl)S(=O)(=O)N(C)C)cc1 [tolylfluanid] | 1.7 ± 0.64 |
